About 83,000 compounds went through this panel and 20% of them were active in at least one assay; those are over-represented in the sample as a whole.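 96-well plates, one dose, 48 hours. Percent growth reported; active if below 10.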 Unmarked numbers belong to inactive results. The source made the active and inactive calls.
These molecules were tested on HL-60(TB) leukemia (assay: NCI-60 one-dose screen, 48 h (100 = growth as untreated, 0 = no growth, -100 = all killed)). Settings: 10 µM unless noted.

SMILES | growth
O=C(Nc1ccc(C23CC4CC(CC(c5ccccc5)(C4)C2)C3)cc1)c1cccs1 | 51%
NNc1cccc([N+](=O)[O-])c1 | 6.4% (active)
C/C(=C\CCc1ccoc1)CC/C=C(\C)CCCN1CCC(CO)CC1 | 17.2%
CCN(CC)CCCC(C)Nc1c2c(nc3ccc(OC)cc13)CCCC2 (stereo not given) | 80.3%
Cc1[nH]cnc1/C=C1\SC(N2CCCCC2)=NC1=O | 96.4%
COc1c(C)c(C)c(OC)c2c1[nH]c(=O)c1c3cccnc3cn21 | 112%
CC(C)CCCCCOC(=O)c1ccccc1SSc1ccccc1C(=O)OCCCCCC(C)C | 82.2%
CC(=O)OC(C)C(=O)NCC(C)O (stereo not given) | 86.9%
COc1ccc(/C=C/C(=O)c2ccc(-n3cc(CN4CCN(c5cc6c(cc5F)c(=O)c(C(=O)O)cn6C5CC5)CC4)nn3)cc2)cc1OC | 45.1%
COc1cc(/C=C/c2cc(/C=C/c3ccc(O)c(OC)c3)n(C(=O)c3ccccc3Br)n2)ccc1O | -23.9% (active)
Cc1ccc(-c2nc(C(Cl)Cl)n3nc(-c4ccccc4)cc3n2)cc1 | 61.3%
N#Cc1c(Cl)nc(SCC2CO2)nc1-c1ccccc1 (stereo not given) | 105%
Cc1ccc(N2C3c4ccccc4N(S(=O)(=O)c4ccc(C)cc4)C2c2ccccc2N3S(=O)(=O)c2ccc(C)cc2)cc1 | 80.5%
COc1cc(NC(=O)c2cc(O)c(CC=C(C)C)c(O)c2)cc2c1O[C@]1(C)CC[C@@H](O)C(C)(C)[C@H]1C2 | 9.12% (active)
S=c1nn[nH]n1C1CCCCC1 | 79.8%
COc1ccc(-c2ccccc2)cc1-c1c(Nc2cc(Cl)cc(Cl)c2O)c(=O)c1=O | -29.8% (active)
COc1ccc(/C=N/NC(=O)Cn2c(-c3ccc(S(C)(=O)=O)cc3)nc3cc(Cl)ccc32)cc1 | -51.6% (active)
OC(c1ccccc1)C(NCc1ccccc1)c1ccccc1 (stereo not given) | 98.4%
Cc1cc(Nc2ccc(F)cc2)nc(N2CCN(c3ccnc4cc(Cl)ccc34)CC2)n1 | 7.98% (active)
N#Cc1c(N2CCNCC2)nc2sc3cc(Cl)c(Cl)cc3n2c1=N | 89%

SMILES | growth
CCOC(=O)/C(=C/c1ccc([N+](=O)[O-])cc1)C(=O)c1ccccc1 | -20.8% (active)
COc1cc(/C=C2\CCCC3=C2N=C2SC=NN2C3c2cc(OC)c(OC)c(OC)c2)cc(OC)c1OC (stereo not given) | -1.19% (active)
Cc1ccc(S(=O)(=O)N/N=C2\CC3CCC2C3)cc1 (stereo not given) | 98.5%
COc1ccc(-n2cnc3cc(C(=O)N4CCCCC4)ccc32)cc1 | 105%
COc1cc(C2CC(=O)Nc3c2c(C)nn3-c2nc3ccccc3[nH]2)cc(OC)c1O (stereo not given) | 43.7%
C=CC(=O)NCc1cccc(Nc2ncc(Br)c(NCCCNC(=O)C3CCC3)n2)c1 | -50% (active)
O=C(C[C@]1(O)C(=O)Nc2ccc(Br)cc21)c1ccco1 | 107%
O=c1[nH]c(CN2CCN(c3cccc(Cl)c3)CC2)nc2cc(Cl)ccc12 | 116%
CCN(CC)c1ccc(C2CC(c3cc(OC)c(OC)c(OC)c3)=NN2)cc1 (stereo not given) | -35.1% (active)
CCOC(=O)C/C(=N\Nc1cc(=O)[nH]c2ccc(C)cc12)C(=O)OCC | 92%
CSc1nsc(N)n1 | 105%
CCCCCCCC/C=C\CCCCCCCCOc1ccc(CC(=O)NCC[N+](C)(C)C)cc1 | -35.7% (active)
O=C(O)c1cccc2c1-c1ccccc1C2=O | 106%
COc1ccc(C(=O)OC2C(OC3C(O)COC(O[C@H]4C[C@H]5[C@@H]6CC=C7C[C@@H](O)CC[C@]7(C)[C@H]6CC[C@]5(C)[C@H]4[C@H](C)C(=O)CCC(C)C)C3OC(N)=O)OCC(O)C2O)cc1 (stereo not given in full) | -36.9% (active)
COc1ccc(C(O)(CCC(C)C)C(CN2CCOCC2)c2ccc(Cl)cc2)cc1 (stereo not given) | 20.9%
COc1ccc(CN(c2ccc(C)cc2)C2OC(=O)c3ccccc32)cc1OC (stereo not given) | 96.9%
O=C(CCCCN1CCOCC1)Nc1ccc(Cn2nnc3c2C(=O)c2nnn(Cc4ccc(NC(=O)CCCCN5CCOCC5)cc4)c2C3=O)cc1 | -28.4% (active)
COc1cc2c3c(c4c5ccccc5[nH]c4c2c(OC)c1OC)C(=O)N(O)C3=O | 51.7%
Cl.Fc1c[c-]c(-c2ccccn2)c(F)c1.[Pt].c1ccc(P(c2ccccc2)C([PH+](c2ccccc2)c2ccccc2)[PH+](c2ccccc2)c2ccccc2)cc1 | 8.71% (active)
COc1cc(/C=C/C(=O)c2ccc(Nc3ncnc4ccccc34)cc2)cc(OC)c1 | 55.5%
